Data on 38 compounds can be found in PubChem BioAssay AID720650 (Broad Institute, 2013).

Calls of active or inactive are those of the source. No rule for the calls is given here. Some results are limits rather than exact numbers.

Usually AC50 stands for the concentration giving half of the maximal activity seen.

This experiment in a line: C difficile toxins, biochemical counterscreen, UDPG substrate absence, confirmatory dose response (AID 720650). As to conditions: series mostly up to 19.5 µM; activity change, negative = inhibition: at the top concentration. (In general: The purpose of a counterscreen is to sort out artefacts and off-target activity.)
Turning to `Fc1ccc(/C=C\c2nccc3c2[nH]c2ccccc23)cc1`, the “activity change, negative = inhibition” value is -10% (inactive).

For the compound `CCOC(=O)c1ccc(NC(=O)Oc2cc(C)c(Cl)cc2C(C)C)cc1`, the “activity change, negative = inhibition” value was -0.216% (inactive).

`CCOC(=O)C1=C(C)Nc2nnnn2C1c1ccc(OC)c(Br)c1` (stereo not drawn): the AC50 is > 39 µM (inactive).

Take `CC(C)Cc1[nH]c(=O)c(C#N)c2c1CCC2`: the “activity change, negative = inhibition” value was 0.92% (inactive).

As for `COc1ccc(S(=O)(=O)N2CCOCC2)cc1NC(=O)COC(=O)c1[nH]c(C)c(C(C)=O)c1C`, the AC50 was > 39 µM (inactive).

In the case of `O=C(N/N=C/c1ccccn1)c1ccc([N+](=O)[O-])cc1Cl`, the “activity change, negative = inhibition” value was -1.86% (inactive).

For the compound `O=C1Nc2ccc(Br)cc2C1Cc1ccccc1F` (stereo not drawn), the AC50 is 7.69 µM (active).

For the compound `Oc1ccc2c(ccc3[nH]cnc32)c1`, the AC50 was 20.8 µM (active).

As to `Cc1ccc2c(c1)/C(=C/c1ccccc1C)C(=O)N2`, the “activity change, negative = inhibition” value was -14.1% (inactive).

As to `CCOC(=O)c1ccc2ncc(-c3ccccc3)nc2c1`, the “activity change, negative = inhibition” value was 2.63% (inactive).

Take `COc1cccc2cc(/C(C)=N/NC(=O)c3ccco3)oc12`: the “activity change, negative = inhibition” value was -0.027% (inactive).

`CC(=O)Nc1ccc(Oc2nc(-c3ccccn3)nc3ccccc23)cc1`: the AC50 is 11 µM (active).

`CC(=O)Nc1cccc2cc(O)ccc12`: the AC50 was 11.1 µM (active).

Turning to `Cc1cc(O)ccc1NC(=O)c1ccccc1`, the AC50 was 17.9 µM (active).

With `c1ccc(OCCSc2nnc3sc4ccccc4n23)cc1`, the concentration at half-maximal activity (AC50) was 20.6 µM (active).

With `Cn1c(-c2ccc(F)c(F)c2)cc2onc(-c3ccccc3)c2c1=O`, the “activity change, negative = inhibition” value was -4.71% (inactive).

Take `O=C(C[C@@H]1CC[C@H]2[C@@H](COC[C@H](O)CN2C(=O)c2ccccn2)O1)NC1CCC1`: the “activity change, negative = inhibition” value was -6.78% (inactive).

In the case of `O=C(Nc1ccc(N2CCOCC2)c(Cl)c1)c1ccc(F)cc1`, the “activity change, negative = inhibition” value was -13.4% (inactive).

Regarding `CN(C)CC(=O)N1CC[C@@H]2[C@H]1c1cc(-c3ccccc3)ccc1N(C)[C@H]2CO`, the AC50 is 14.1 µM (active).

Turning to `CC(=O)Nc1ccc(N(C(=O)c2ccco2)C(C(=O)NC2CCCC2)c2cccs2)cc1` (stereo not drawn), the “activity change, negative = inhibition” value was -2.84% (inactive).

For the compound `COc1cccc(C(=O)Nc2ccc3c(c2)C(=O)N(C)[C@@H]2CC[C@H](CC(=O)NCCCN4CCOCC4)O[C@@H]2CO3)c1`, the “activity change, negative = inhibition” value is -13.7% (inactive).

Take `COc1ccc2nccc(/C=C/c3ccnc4ccc(OC)cc34)c2c1`: the “activity change, negative = inhibition” value was -16% (inactive).

In the case of `COc1ccc(NS(=O)CCCc2ccccc2)cc1` (stereo not drawn), the “activity change, negative = inhibition” value was -1.77% (inactive).

`Cc1cc(C)c2nc(C)cc(N/N=C/c3ccc(O)cc3)c2c1`: the AC50 was 12.1 µM (active).

Turning to `O=C(CSc1cccc2cccnc12)N/N=C/c1ccc(O)cc1`, the concentration at half-maximal activity (AC50) is 11.1 µM (active).

Consider `NC(=O)c1ccc2c(=O)c(O)c(-c3cc(Cl)c(N)c(Cl)c3)[nH]c2c1`, for which the “activity change, negative = inhibition” value was -2.89% (inactive).

For `O=C(NCc1nnc2c(C(F)(F)F)cc(Cl)cn12)c1cccnc1`, the “activity change, negative = inhibition” value was -5.93% (inactive).

`Nc1ccc(C(=O)c2ccc3c(c2)OCCO3)cc1N`: the AC50 is 11.9 µM (active).

For the compound `COCC(=O)N1CC[C@@H]2[C@H]1c1cc(-c3cccc(OC)c3)ccc1N(C)[C@H]2CO`, the AC50 is 8.89 µM (active).

`Cc1nn2cc(-c3cccc(Cl)c3)cnc2c1Br`: the “activity change, negative = inhibition” value was -5.76% (inactive).

On to `COc1ccccc1-n1c(CCC(=O)O)ccc1-c1ccccc1`, for which the “activity change, negative = inhibition” value is -1.98% (inactive).

For `O=C(c1ccc(N2CCOCC2)c([N+](=O)[O-])c1)N1CCN(c2ccccc2F)CC1`, the AC50 is > 39 µM (inactive).

As for `Cc1ccn2c(Cc3ccccc3)c(-c3ccc(F)cc3)nc2c1`, the “activity change, negative = inhibition” value was -13.8% (inactive).

As to `Cc1[nH]c(=O)c(C#N)c2c1CCCC2`, the “activity change, negative = inhibition” value was -9.64% (inactive).

Consider `CCOC(=O)[C@@H]1[C@H]2COc3ccc(Br)cc3[C@@H]2N2C(=O)N(c3cccc(F)c3)C(=O)[C@]12C`, for which the “activity change, negative = inhibition” value was -11.4% (inactive).

`Cn1cc(C(CO)Cc2ccccc2)c2ccccc21` (stereo not drawn): the AC50 was > 39 µM (inactive).

`Oc1ccc(NC(=S)Nc2ccccc2)cc1`: the concentration at half-maximal activity (AC50) was 18.6 µM (active).

As for `COc1cc(N=Nc2c(C)n(C)n(-c3ccccc3)c2=O)ccc1N`, the “activity change, negative = inhibition” value was -7.35% (inactive).
